High-throughput results (PubChem BioAssay)
The list is not random: actives were taken first. Their share in the collection is about 21%.
HCMV antiviral: human cytomegalovirus inhibition. HFF cells, HCMV-luciferase reporter, 72 h; hits give low values. activity change, negative = inhibition, % at 57.5 µM. hit rate 4.5% among 410,000. AID 1259415; in the data active = activity change below about -60%; inconclusive = no clear call, values can overlap the other calls; inactive = above about -39%
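Compounds were evaluated in HFFs infected with an HCMV luciferase reporter virus (MOI 1 PFU/cell). Luciferase in lysates collected 72 h post infection served as the replication measure.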
Pf growth 48h: P. falciparum growth inhibition at 48 hours (one generation); hit rate 5.9% among 310,000; P. falciparum luciferase growth in erythrocytes, 48 h; Potency, µM (titrated, usually from 28.7 µM), hits mostly inhibitors
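Here the parasites carry a stable luciferase gene and grow inside erythrocytes in Albumax-based RPMI medium with compound for one erythrocytic cycle. Activity is scored as loss of luminescent signal.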
HCV inhibitor: blocks hepatitis C virus; Huh7.5.1 HCVcc-Cre infection, luciferase reporter, 44 h; Potency, µM (highest dose often 41.8 µM), actives largely listed as inhibitors; hit rate 3.4% among 340,000
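Whole-lifecycle infectious HCVcc-Cre system; cells 1,000/well, compound then virus (~0.5 moi) added 4 h after plating, 44 h culture. Luciferase read 15 sec following 15 min substrate incubation, room temp.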
Pf growth 96h: P. falciparum growth inhibition at 96 hours; P. falciparum luciferase reporter growth, 96 h; hit rate 6.9% among 320,000; Potency, µM (top dose mostly 28.7 µM), hits mostly inhibitors
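Cell-based qHTS: luciferase-tagged P. falciparum in erythrocytes (2% hematocrit, 0.05% parasitemia final) incubated with compounds for 96 hours, 37 C, 5% CO2; luciferase detection reagent then added and luminescence measured.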
Shiga toxin inh: inhibitors of Shiga toxin in Vero cells; Vero cells, Shiga toxin protein synthesis inhibition reporter; inhibition, % at 38.7 µM; hit rate 9.2% among 290,000; AID 2315; in the data active = inhibition mostly above about 28%, no sharp cut-off; inactive = mostly below about 43%
CHX counter: counter-screen for Shiga toxin inhibitors: cycloheximide protein synthesis inhibition; max response, %; AID 2314; hit rate 12% among 300,000; cell reporter, cycloheximide protein synthesis inhibition counterscreen; in the data active = max response mostly above about 13%, no sharp cut-off; inactive = mostly below about 14%; also: read at 38.3 µM for the half of the compounds with a filed dose
Large screens that a line does not name were inactive. Unless noted, calls follow the shape of the dose curve; as a rule, active = well fitted inhibition curve with a large enough effect; inconclusive = small, poorly fitted or top-dose-only effect, or another doubt; inactive = no such curve, though single readings can be large or run the other way.

O=C(Nc1cccc(C(F)(F)F)c1)c1ccc(Cn2cc(Br)cn2)o1	HCMV antiviral inconclusive
Cc1ccnc(NCc2cc(Cl)ccc2O)c1	none (no result: Pf growth 48h, HCV inhibitor, Pf growth 96h, Shiga toxin inh, CHX counter)
COc1ccc(NC(=O)C(=O)NCC2(c3ccccc3)CCCC2)c(OC)c1	none (no result: Pf growth 48h, HCV inhibitor, Pf growth 96h, Shiga toxin inh, CHX counter)
Oc1ccc(Cl)cc1CNc1ccc(Br)cn1	Pf growth 48h inconclusive, HCV inhibitor inconclusive, Shiga toxin inh 111, CHX counter 45
CN(C(=O)c1ccccc1-c1ncc[nH]1)C1CCCN(Cc2ccccc2F)C1 (centres undefined)	none
CC1CCCC(C)N1C(=O)CSc1nnc(C2CCCCC2)o1 (centres undefined)	Shiga toxin inh 92.5, CHX counter 46.0 (no result: Pf growth 96h)
O=c1[nH]n(CC2COC3(CCCCC3)O2)c(=O)c2ccccc12 (centres undefined)	Pf growth 96h 8.3µM, Shiga toxin inh 43, CHX counter 33
Cc1ccc(SCc2cc(=O)n(C)[nH]2)cc1	Shiga toxin inh 55
CCN(CCCNC(=O)CNC(=O)c1nn(-c2ccc(OC)cc2)c(=O)c2ccccc12)c1cccc(C)c1	Pf growth 48h inconclusive, HCV inhibitor inconclusive, Pf growth 96h inconclusive
CN(C)C1C(=O)C(C(N)=O)C(=O)C2(O)C(=O)C3C(=O)c4c(O)cccc4C(C)(O)C3C(O)C12 (centres undefined)	Pf growth 48h 9.5µM, Pf growth 96h 3µM (no result: HCMV antiviral, HCV inhibitor)
Cc1c(NC(=O)/C=C/c2ccc(S(=O)(=O)N3CCOCC3)cc2)c(=O)n(-c2ccccc2)n1C	none
CC(C)CC(NC(=O)C1CCC(=O)N1C(=O)OCc1ccccc1)C(=O)NC(Cc1ccccc1)C(N)=O (centres undefined)	Pf growth 48h 10µM
CCc1ccccc1NC(=S)NC1CC2CCCC(C1)N2Cc1cccs1 (centres undefined)	Pf growth 48h 8.3µM, HCV inhibitor inconclusive, Pf growth 96h 1.5µM
CSCc1cc(N(C)c2ccccc2)nc(-c2ccccn2)n1	HCMV antiviral -85, HCV inhibitor 2.8µM, Pf growth 96h inconclusive
C/C(=N\NC(=O)c1ccc(Cn2cc(Br)cn2)o1)c1cccc(NC(=O)C(C)(C)C)c1	HCMV antiviral inconclusive, Pf growth 96h inconclusive
c1ccc2c(c1)COc1c3cc4c(cc3nn1-2)OCO4	none (no result: Pf growth 48h, HCV inhibitor, Pf growth 96h, Shiga toxin inh, CHX counter)
CN(CC(=O)Nc1cccc(F)c1)C(=O)c1cc(-c2cccs2)nn1-c1ccccc1	HCV inhibitor 11µM (no result: Shiga toxin inh, CHX counter)
Cc1cccc(OCc2nc(C#N)c(NCc3ccc4c(c3)OCO4)o2)c1	HCV inhibitor inconclusive, CHX counter 42 (no result: Pf growth 48h)
COc1ccc(C(=O)N/N=C(\C)Cn2cnc([N+](=O)[O-])n2)cc1	none
COc1ccc(N2CC(NC(=O)COc3ccccc3F)CC2=O)cc1OC (centres undefined)	none (no result: Pf growth 48h, HCV inhibitor, Pf growth 96h, Shiga toxin inh, CHX counter)
C/C(=N/NC(=O)c1ccc(Br)s1)c1cccnc1	HCV inhibitor inconclusive, Pf growth 96h 7.4µM, CHX counter 23
CCOc1ccc(NS(=O)(=O)c2ccc(C(=O)N3CC(C)OC(C)C3)cc2)cc1 (centres undefined)	none (no result: Shiga toxin inh, CHX counter)
O=C(Nc1nccs1)C1CC(=O)N(c2ccccc2Cl)C1 (centres undefined)	none (no result: Pf growth 48h)
CCOC(=O)c1cc(-c2ccc(OC)cc2)n(CCC(=O)NC2CCCCC2)c1C	none (no result: Pf growth 48h, HCV inhibitor, Pf growth 96h, Shiga toxin inh, CHX counter)
CCOc1ccc(NC(=O)CSc2nc3ccccc3nc2N2CC(C)OC(C)C2)cc1 (centres undefined)	Pf growth 48h inconclusive, Pf growth 96h 9.3µM
C=C[C@@H]1CN2CC[C@H]1C[C@H]2[C@H](O)c1ccnc2ccccc12	Pf growth 48h 0.135µM, Pf growth 96h 0.0536µM (no result: HCMV antiviral, HCV inhibitor, Shiga toxin inh, CHX counter)
Cc1cccn2c(=O)c3cc(C(=O)NCc4ccco4)c(=N)n(C(C)C)c3nc12	Pf growth 48h inconclusive, HCV inhibitor inconclusive (no result: Pf growth 96h)
CC(C)Cn1c(=O)c(C(=O)N/N=C/c2cccc(F)c2)c(O)c2ccccc21	HCMV antiviral inconclusive, HCV inhibitor 20µM
CN(C(=O)CSc1nc2ccc(NC(=O)c3cccs3)cc2s1)c1ccccc1	HCMV antiviral -75.7 (no result: Pf growth 48h, HCV inhibitor, Pf growth 96h, Shiga toxin inh, CHX counter)
COCCNC(=O)CN(Cc1ccc2c(c1)OCO2)C(=O)CCC(=O)Nc1nccs1	none (no result: Pf growth 96h)
